PubChem BioAssay (NCI)
Compounds without any hit were thinned out: in the full panel of roughly 83,000, 20% have a hit.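 Method: cells in 96-well plates; compound added at one concentration; 48 h incubation; percent growth measured; values under 10 scored active.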 A number with no mark means an inactive call. Calls of active or inactive are those of the source.

Columns and labels:
Test in all cases: NCI-60 one-dose screen, 48 h (100 = growth as untreated, 0 = no growth, -100 = all killed)
[1] = test system: HT29 colon; settings: 10 µM unless noted
[2] = test system: SNB-75 CNS; settings: 10 µM unless noted
[3] = test system: SNB-19 CNS; settings: 10 µM unless noted
[4] = test system: U251 CNS; settings: 10 µM unless noted
[5] = test system: PC-3 prostate; settings: 10 µM unless noted
[6] = test system: SK-MEL-5 melanoma; settings: 10 µM unless noted
[7] = test system: UACC-62 melanoma; settings: 10 µM unless noted
[8] = test system: LOX IMVI melanoma; settings: 10 µM unless noted
[9] = test system: SK-MEL-28 melanoma; settings: 10 µM
[10] = test system: SK-MEL-2 melanoma; settings: 10 µM unless noted

SMILES | growth [1] | growth [2] | growth [3] [%] | growth [4] | growth [5] | growth [6] | growth [7] | growth [8] | growth [9] | growth [10]
O=S1(=O)CCN(Cc2ccccc2)CC1 | 103% | 111% | 92 | 104% | 101% | 96.5% | 106% | 98.3% | 102% | 
CN1C(=O)N(C)C2(c3ccccc3)OC(=S)NC12c1ccccc1 (centres undefined) | 89.1% | 87.6% | 98.4 | 98.7% | 92.4% | 104% | 92.5% | 98.7% | 102% | 102%
O=C(Nc1ccc(N2CCNCC2)cn1)c1[nH]ncc1Nc1ncnc2sc3c(c12)CCC3 | -42.3% (active) | 85.7% | 10.7 | -71.9% (active) | -30.6% (active) | 59.7% | 38.9% | -79.6% (active) | -40.3% (active) | 89.7%
CN1CCN(c2nc(Nc3ccc(O)cc3)nc3ccccc23)CC1 | 43.4% | 75.2% | 55.9 | 33.9% | 60% | 46.1% | 49.2% | 20.1% | 66.2% | 
Fc1ccc(Oc2ccc(Nc3ncnc4onc(-c5ccccc5)c34)cc2)cc1 | 109% | 86.4% | 94 | 91.4% | 101% | 100% | 92.1% | 95.8% | 110% | 
Nc1nc(Nc2cccc(F)c2)nc2ccccc12 | 6.89% (active) | 56.1% | 57.5 | 38% | 44.3% | 16% | 41.3% | 17.2% | 44.4% | 
COc1ccccc1C1=C(Br)C(=O)c2nc(C)ccc2C1=O | 101% | 94.4% | 101 | 102% | 101% | 100% | 88.9% | 97.1% | 104% | 
O=c1oc2ccc(Cl)cc2c(=O)n1-c1ccc(F)cc1F | 86.6% | -12% (active) | 13.6 | 7.08% (active) | 2.49% (active) | -66.9% (active) | 3.47% (active) | 17.8% | 21.8% | 
Cc1cc(Br)c(N)c(Br)c1 | 106% | 84.3% | 103 | 96.4% | 93% | 102% | 98.6% | 93.6% | 101% | 110%
O=Cc1cc2ccccc2nc1Nc1nccs1 | 33.9% | 79.4% | 71.6 | 70.4% | 49.5% | 82.2% | 84.5% | 31.7% | 104% | 105%
Nc1ccn(C2O[C@H](CO)[C@@H](O)[C@H]2O)c(=O)n1 (some centres undefined) | 106% | 76.9% | 101 | 48.9% | 85.6% | 89.9% | 95.9% | 75.5% | 76.4% | 110%
Clc1ncccc1Nc1ccc2nnc(-c3ccncc3)n2n1 | 110% | 99.2% | 102 | 101% | 102% | 104% | 106% | 92.8% | 112% | 109%
O=C(COc1cc(O)c2c(=O)cc(-c3ccccc3)oc2c1)Nc1ccccc1 | 106% | 88% | 87.4 | 93.7% | 86.2% | 99% | 93.7% | 89.6% | 107% | 96.6%
O=C(c1nc2ccccc2[nH]1)C1[C@@H](c2cccc(O)c2)C2CC3CCCCC3N2[C@@]12C(=O)Nc1cc(Cl)ccc12 (some centres undefined) | 50.6% | 27.2% | 42.4 | 37.7% | 24% | 37.2% | 47.6% | 22.3% | 45% | 60.2%
COc1ccc(C2NCCc3c2[nH]c2ccccc32)cc1CN1CCN(c2ccc(F)cc2)CC1 (centres undefined) | -3.33% (active) | 24.4% | 77.9 | 26% | 44.8% | -40.7% (active) | 12.5% | 2.51% (active) | 67.9% | 64.1%
O=c1oc2ccc(Cl)cc2c(=O)n1-c1ccc(I)cc1F | 33.6% | -28.4% (active) | 18.6 | -1.68% (active) | 1.89% (active) | -81.5% (active) | -28.8% (active) | 0.538% (active) | 0.51% (active) | -24.3% (active)
COc1ccc(/C=C/C(=O)c2c(C)nc3ccccc3c2/C=C/c2ccccc2)c(OC)c1 | 62.9% | 81.5% | 92.9 | 90% | 75.9% | 85.7% | 62.1% | 83.8% | 108% | 95.9%
Oc1[nH]c2ccccc2c1N=Nc1nnc2n1N=C(c1ccccc1)CS2 | 72.5% | 65.1% | 83.6 | 50.4% | 81% | 95.6% | 99.8% | 93.4% | 97% | 87.6%
CC(=O)c1ccc(Nc2nc(NCCO)nc(Nc3ccc(Cl)cc3)n2)cc1 | 96.8% | 77.5% | 92.4 | 99.7% | 90.5% | 74.9% | 78% | 87.9% | 95.2% | 95.2%
COc1cc(CNC(=O)c2ccsc2Nc2ccnc(C(F)(F)F)c2)ccc1O | 97.8% | 101% | 96 | 95.4% | 88.1% | 98.2% | 102% | 91.7% | 118% | 103%
COc1ccc(/C=C2\NC(=O)NC2=O)cc1O | 107% | 105% | 102 | 99.2% | 101% | 102% | 103% | 95.3% | 104% | 115%
O=C(/C=C/c1ccccc1)c1ccc(Nc2nc(NCCO)nc(Nc3ccc(Cl)cc3)n2)cc1 | 30.2% | 69.2% | 79.6 | 23% | 77.8% | 80.2% | 78.7% | 30.6% | 88.2% | 95.4%
CSc1nc2c(c(=O)[nH]1)N=C1c3ccccc3C(=O)C1C(c1ccc(F)cc1)N2 (centres undefined) | 18% | 26.8% | 61.6 | 58.8% | 69.3% | 39.8% | 43.1% | 62% | 83.5% | 72.1%
COc1nc2c(c(=O)n1C)N=C1c3ccccc3C(=O)C1C(c1ccccc1)N2 (centres undefined) | 104% | 84.6% | 91.7 | 89.2% | 115% | 88.7% | 78.6% | 83.4% | 90.5% | 81.2%
COc1cc(C2CC(c3ccc(Nc4nc(NCCO)nc(N5CCOCC5)n4)cc3)=NN2c2cc(Cl)cc(Cl)c2)cc(OC)c1OC (centres undefined) | 33.6% | 28.2% | 72.6 | 47.7% | 34.1% | 60.1% | 48.6% | 30.9% | 72.8% | 94.7%
COc1ccc(N)c(-c2cc3c(c4c2[nH]c2ccc(OC)cc24)CCCC3)c1 | 76.1% | 70.9% | 88.5 | 74.3% | 52.9% | 94.7% | 69.5% | 83.1% | 97.7% | 95.4%
CCCCCCC(O)(c1ccc(F)cc1)C(CN1CCOCC1)c1ccccc1 (centres undefined) | 33.1% | 32.8% | 42 | 28% | 15.4% | 52.8% | 22.6% | 29.5% | 68.1% | 36.4%
CCOC(=O)c1sc(-c2ccc(OS(=O)(=O)C[C@]34CCC(CC3=O)C4(C)C)c(C=O)c2)nc1C | 6.26% (active) | -2.85% (active) | 18 | -9.73% (active) | 25.8% | 16.8% | 25% | -32.1% (active) | 52.6% | 12.8%
